Source: PubChem BioAssay (NCI)
The panel holds about 79,000 compounds, 15% with a hit somewhere; the sample as a whole holds those more often. Calls of active or inactive are those of the source. Cut-off read from the data, not from the text of the source: active = growth inhibition above about 70%; inactive = the rest. Where a SMILES comes first, the peptide text is derived from it.

Columns and labels:
[1] = NCI Yeast Anticancer Drug Screen. Data for the rad50 strain (AID 155);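 note: 0% = growth of vehicle-only cultures of the same strain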; details: S. cerevisiae rad50 strain growth inhibition; at 50.0 µM; hits give high values
Outline: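 Cells are treated with compound, grown, and their growth is then scored against vehicle-only cultures of the same repair-deficient yeast strain.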

[2] = NCI Yeast Anticancer Drug Screen. Data for the mec2-1 strain (AID 157); details: S. cerevisiae mec2-1 strain, at 50.0 µM, hits give high values
Outline: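 Cells of the genetically defined mec2-1 yeast strain are incubated with test compound. Inhibition of growth is calculated against vehicle-treated controls.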

[3] = NCI Yeast Anticancer Drug Screen. Data for the sgs1 mgt1 strain (AID 161);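 note: 0% = growth of cultures given vehicle only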; details: S. cerevisiae sgs1 mgt1 strain, at 50.0 µM, hits give high values
Outline: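 Test agents were incubated with a DNA-repair-mutant yeast strain. Growth was then read and compared against vehicle-treated controls.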

[4] = NCI Yeast Anticancer Drug Screen. Data for the cln2 rad14 strain (AID 165);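 note: 0% = growth equal to vehicle treated cultures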; details: S. cerevisiae cln2 rad14 strain, at 50.0 µM, hits give high values
Outline: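 The screen exposed genetically defined yeast (cln2 rad14) to test compounds and scored growth inhibition relative to vehicle-treated controls.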

[5] = NCI Yeast Anticancer Drug Screen. Data for the bub3 strain (AID 167); details: S. cerevisiae bub3 mutant strain, at 50.0 µM, hits give high values
Outline: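 Part of a panel of yeast mutants defective in DNA damage repair or cell cycle regulation. Each strain is grown with compound, and inhibition is calculated relative to solvent-treated cultures.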

[6] = NCI Yeast Anticancer Drug Screen. Data for the mlh1 rad18 strain (AID 175); details: S. cerevisiae mlh1 rad18 strain growth inhibition; at 50.0 µM; hits give high values
Outline: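 Compound-treated yeast growth, normalised to vehicle controls. Strain bears defined DNA repair mutations.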

Measured: growth inhibition

COc1ccc(N=C(C)C2C(=O)c3ccccc3C2=O)cc1
inactive: [1] 44% | [2] -21.9% | [3] -10.2% | [4] 13.7% | [5] 16.6% | [6] -30.7%

COc1ccc(NC(C)=O)cc1[N+](=O)[O-]
inactive: [1] -4.6% | [2] -7.7% | [3] -1.7% | [4] -13.3% | [5] -18.3% | [6] 6.15%

Cc1ccc(O)cc1C=C(Cl)Cl
inactive: [1] 18.6% | [2] 0.25% | [3] 35.6% | [4] 22.8% | [5] -0.3% | [6] 11.4%

O=c1c(Cl)cc(Cl)cn1S(=O)(=O)c1ccc([N+](=O)[O-])cc1
active: [1] 99.1% | [2] 95.3% | [3] 98.9% | [4] 98.7% | [5] 97.7% | [6] 98.9%

Cc1cccc(CSc2nc(N)nc3ncn(C4CC(O)C(CO)O4)c23)n1 (stereo unspecified)
inactive: [1] -20.9% | [2] 3.5% | [3] 10.7% | [4] -48.2% | [5] 2.05% | [6] -19.6%

COc1ccc(C(c2cc3c(cc2O)OCO3)N2CCCC2)cc1 (stereo unspecified)
inactive: [1] 17% | [2] -0.5% | [3] 15.9% | [4] -25.1% | [5] 12.1% | [6] 21.2%

COc1ccc2nccc(SCC(=O)O)c2c1
inactive: [1] -5.25% | [2] 8.25% | [3] -29.6% | [4] 18.9% | [5] 37% | [6] 1.85%

c1ccc2c(c1)C1OC2c2ccccc21
inactive: [1] -30.2% | [2] -20.3% | [3] -26.4% | [4] -26.3% | [5] -0.4% | [6] -1.25%

COc1ccccc1OC(=O)Nc1ccc(S(=O)(=O)N(C)C)cc1
inactive: [1] 28.2% | [2] 8.5% | [3] 0% | [4] 4.1% | [5] 8.65% | [6] 6.65%

NCCCCC(N)C(=O)NC1C(CO)OC(n2cnc3c(N)ncnc32)C1O (stereo unspecified)
inactive: [1] 31.9% | [2] 13.2% | [3] 7.55% | [4] 14.3% | [5] 5.75% | [6] 30.1%

O=CC1N=C1c1ccccc1 (stereo unspecified)
inactive: [1] 9.4% | [2] -0.05% | [3] 0.65% | [4] 18.3% | [5] 25.9% | [6] 16.1%

NC(=O)c1ccccn1
inactive: [1] 20.7% | [2] -5.45% | [3] 15% | [4] 18.3% | [5] 0.75% | [6] 28.4%

CCN(CC)CCCC(C)Nc1ccnc2ccc3nn(C)nc3c12 (stereo unspecified)
inactive: [1] -11.6% | [2] -4.6% | [3] -15.2% | [4] 2.25% | [5] -14% | [6] -14.3%

CCCCn1c(=O)cc(C(=O)O)c2ccccc21
inactive: [1] 1.7% | [2] -12.7% | [3] -0.5% | [4] -9.25% | [5] -7.9% | [6] 0.05%

CC1(C)C(CCO)CC1CCO (stereo unspecified)
inactive: [1] 2.25% | [2] -2.5% | [3] -1.45% | [4] -0.45% | [5] 0.4% | [6] -7.5%

Nc1cccn2cnnc12
inactive: [1] 0.1% | [2] 15.9% | [3] -4.6% | [4] 17.4% | [5] 23.1% | [6] 19.4%

CCOC(=O)c1c(O)nc2sc3ccccc3n2c1=O
inactive: [1] 19% | [2] 12.7% | [3] 6.7% | [4] -1.75% | [5] 13.6% | [6] 41.4%

N#C/C(=C\c1ccccn1)c1nc(-c2ccc(Cl)cc2)cs1
inactive: [1] -9.6% | [2] -27.9% | [3] -12.7% | [4] -0.1% | [5] 0.5% | [6] -14.6%

O=C(OC[P+](c1ccccc1)(c1ccccc1)c1ccccc1)c1ccccc1
inactive: [1] 44% | [2] 47.1% | [3] 44.9% | [4] 33.8% | [5] 38.6%
active: [6] 81.2%

Cc1cc2nc(-c3ccccc3O)[nH]c2cc1C
inactive: [1] -14.2% | [2] -29.9% | [3] -5.25% | [4] 2.1% | [5] -29.6% | [6] 9.35%

OCc1ccc(-c2ccccc2)cc1
inactive: [1] 4.4% | [2] -14.6% | [3] 4.6% | [4] 8% | [5] 3.7% | [6] 28.8%

CCCNS(=O)(=O)c1ccccc1C(=O)NC1CCCCC1
inactive: [1] 3.25% | [2] -9.9% | [3] 4.05% | [4] 10.8% | [5] -19.7% | [6] 22.2%

COc1ccccc1C=Nc1ccc(O)cc1
inactive: [1] 8.45% | [2] 12.3% | [3] 3.9% | [4] -26.6% | [5] 3.5% | [6] 37.5%

C/C(CC(=O)Nc1ccc(NC(=O)/C(C)=N/NS(=O)(=O)c2ccc(C)cc2)cc1)=N\NS(=O)(=O)c1ccc(C)cc1
inactive: [1] 16.2% | [2] 2.95% | [3] -12.8% | [4] -6.35% | [5] -0.9% | [6] 27.1%

COc1c(CCl)cc(-c2sc3ccccc3c(=O)c2CCl)cc1CCl
inactive: [1] -7.25% | [2] -7.3% | [3] 1.1% | [4] 2.85% | [5] -1.8% | [6] 1.85%

O=C(O)CCC(=O)Oc1ccccc1
inactive: [1] -17.6% | [2] 11.2% | [3] 13.2% | [4] 31.6% | [5] 9.6% | [6] 44.5%

C=C1C(=O)OC2/C=C(\C)C(=O)CC3OC(C)(C)OC3(C)CC(OC(=O)/C(C)=C/C)C12 (stereo unspecified)
inactive: [1] 15.4% | [2] -14% | [3] 16.6% | [4] 9.6% | [5] -16.2% | [6] -30.6%

O=C1CCCCc2ccccc21
inactive: [1] -39.1% | [2] -57.4% | [3] -7.95% | [4] -7% | [5] -25.1% | [6] -8.25%

Cc1cc(N(CCC#N)S(=O)(=O)c2ccccc2)ccc1/C=C1\N=C(c2ccc(Cl)cc2)OC1=O
inactive: [1] -4.5% | [2] 6.9% | [3] 7.8% | [4] -18.6% | [5] -2.7% | [6] 17.4%

CC(=O)NC(C(=O)NC(C)C(=O)N1CCCC1C(=O)O)C(C)C (stereo not drawn) (Ac-Val-Ala-Pro-OH; configuration not given here)
inactive: [1] 19.1% | [2] -19.5% | [3] -1.1% | [4] 15.1% | [5] 0.6% | [6] -3.65%

Nc1nc2[nH]c(=O)cnc2c(=O)[nH]1
inactive: [1] -17.8% | [2] -32.3% | [3] -26.2% | [4] -0.1% | [5] -27.5% | [6] -20.7%

CCN(CC)C(C)(C)C(=O)/C=C/c1ccc(OC)cc1
inactive: [1] -11.6% | [2] -15.2% | [3] -33.3% | [4] 12.7% | [5] 9.65% | [6] -18.4%

O=C(O)c1ccc2ccc(F)cc2c1Cc1ccccc1
inactive: [1] -4.15% | [2] -10.2% | [3] 12.9% | [4] 8.3% | [5] -1.4% | [6] -16.5%

CCOC(=O)c1nc(SC)sc1NC(=O)c1ccc(OC)cc1
inactive: [1] 12.8% | [2] -7.3% | [3] 13.1% | [4] 6.2% | [5] 17.7% | [6] -4.65%

CN(C)CCNC(=O)c1cccc2nc3c(C(=O)NCCN(C)C)cccc3nc12
inactive: [1] -11.7% | [2] -20.4% | [3] -46.6% | [4] -33.7% | [5] -34.1% | [6] -40.5%

COc1cccc(/C=C2/C(=O)N(c3ccc([N+](=O)[O-])cc3)N=C2C)c1
inactive: [1] 34.5% | [2] 5.1% | [3] 37.9% | [4] 11.9% | [5] 14.3% | [6] 43.9%

Cc1cc(N=Cc2c(CO)cnc(C)c2O)c(N=Cc2c(CO)cnc(C)c2O)cc1C.[Zn]
inactive: [1] 5.9% | [2] -8% | [3] 5.6% | [4] -3.15% | [5] -2.1% | [6] 0.9%

COC(=O)C1c2ccc(C)cc2-c2cc(C)ccc21
inactive: [1] 16.5% | [2] -36.9% | [3] 8.55% | [4] 17.4% | [5] 26.4% | [6] 32.6%

O=S=C1SC2CCCCC2S1 (stereo unspecified)
inactive: [1] 2.75% | [2] 4.15% | [3] -5.4% | [4] -9.05% | [5] -9.45% | [6] 8.1%

O=C(/C=C/c1ccccc1)NC1C=Nc2ccccc2NC1=O (stereo unspecified)
inactive: [1] 13.8% | [2] 18.2% | [3] 7.2% | [4] -11.9% | [5] 7.05% | [6] 16.1%

O=C1NC(=O)C(c2ccccc2)(c2ccsc2)N1 (stereo unspecified)
inactive: [1] 12.3% | [2] -4.3% | [3] 1.95% | [4] 10.6% | [5] 1% | [6] 13.6%
